Results from ChEMBL document CHEMBL3433997, “St. Jude Leishmania screening dataset” (2016).

Tests used:
Type in all cases: functional
[1] = molecular target: Solute carrier family 2, facilitated glucose transporter member 1 (Homo sapiens) (UniProt P11166); experiment: ST_JUDE_LEISH: Cytotoxicity at 2uM final concentration against transgenic Leishmania Mexicana promastigotes LmGLUT1 that are glucose transport deficient and complemented with the human glucose transporter GLUT1. Activity is measured by DNA content using SYBR green in vitro
Sequence of Solute carrier family 2, facilitated glucose transporter member 1 (Homo sapiens) (P11166 whole entry): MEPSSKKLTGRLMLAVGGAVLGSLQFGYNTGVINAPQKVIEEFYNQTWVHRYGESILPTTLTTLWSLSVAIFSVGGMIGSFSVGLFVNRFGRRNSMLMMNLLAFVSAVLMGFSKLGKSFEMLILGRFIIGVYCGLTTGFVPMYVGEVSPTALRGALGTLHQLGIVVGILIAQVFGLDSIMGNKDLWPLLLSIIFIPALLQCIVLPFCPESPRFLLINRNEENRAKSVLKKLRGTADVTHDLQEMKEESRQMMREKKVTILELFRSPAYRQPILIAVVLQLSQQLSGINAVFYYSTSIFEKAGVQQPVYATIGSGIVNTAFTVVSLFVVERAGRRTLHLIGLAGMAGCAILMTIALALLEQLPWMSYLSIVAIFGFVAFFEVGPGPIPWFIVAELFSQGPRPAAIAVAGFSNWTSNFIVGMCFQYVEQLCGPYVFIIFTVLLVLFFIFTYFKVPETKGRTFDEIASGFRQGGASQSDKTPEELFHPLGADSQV

[2] = molecular target: Hexose transporter 1 (Plasmodium falciparum) (UniProt O97467); experiment: ST_JUDE_LEISH: Cytotoxicity at 2uM final concentration against transgenic Leishmania Mexicana promastigotes LmPfHT that are glucose transport deficient and complemented with the Plasmodium falciparum hexose transporter. Activity is measured by DNA content using SYBR green in vitro
[3] = molecular target: Glucose transporter (Leishmania mexicana) (UniProt O61059); experiment: ST_JUDE_LEISH: Cytotoxicity at 2uM final concentration against transgenic Leishmania Mexicana promastigotes LmGT2 that are glucose transport deficient and complemented with the L. Mexicana glucose transporter 2. Activity is measured by DNA content using SYBR green in vitro

SMILES	inhibition [1]	inhibition [2]	inhibition [3]
Cc1cccc2c(/C=C/C(=O)NC3CCC(CCN4CCc5ccc(C#N)cc5CC4)CC3)c[nH]c12 (stereo not given)	10.1%	8.44%	7.58%
Cc1cccc(-c2ccc(NC(=O)Nc3ccc4nccc(N5CCN(C)CC5)c4c3)cc2C)n1	8.09%	5.32%	3.13%
Nc1ncc(-c2ccc(S(=O)(=O)Nc3ccc(C(=O)N[C@@H](CCC(=O)O)C(=O)O)cc3)cc2)c(=O)[nH]1	4.56%	4.19%	4.44%
CCCCCCCCCc1c(C)[nH]c2ccccc2c1=O	-1.28%	2.65%	2.28%
Cc1noc(-c2ccccc2)c1NC(=O)N1CCN(CCCCCCNC(=O)/C=C/c2ccc(Cl)c(Cl)c2)CC1	-2.35%	0.35%	-1.3%
CN1CCC(N2CCC(Oc3cccc(C(=O)NCCCC4CCCC4)c3)CC2)CC1	10.9%	10.4%	10.3%
Cc1cc(Nc2nc(NCc3cccnc3)nc3ccccc23)n[nH]1	8.58%	10.4%	10%
O=C(/C=C/c1ccc(Cl)c(Cl)c1)NCCCCCN1CCC(NC(=O)Nc2ccc(F)cc2F)CC1	1.35%	2.88%	1.33%
Cc1ncccc1C(=O)Nc1ccc(-c2cccc(-c3nc4cccc(C)c4[nH]3)c2)cc1	0.98%	0.96%	3.38%
Fc1ccc2c(NN=Cc3ccccc3F)ccnc2c1	0.28%	-0.28%	0.43%
CC(C)NCc1ccc(OCc2cccc(COc3ccc(CNC(C)C)cc3I)c2)c(I)c1	112%	109%	113%
O=C(Nc1cccc(CN2CCCN(CC3CCCCC3)CC2)c1)c1cc2ccccc2s1	1.81%	0.88%	-8.67%
COc1ccc(CN2CCC(N3CC(c4ccccc4)(c4ccccc4)OCC3=O)C2)c(O)c1 (stereo not given)	-1.54%	-0.28%	-1.56%
CC(NC(=O)c1ccc(O)c(-c2ccc(Cl)c(Cl)c2)c1)C(=O)NCCN1CCCC1 (stereo not given)	7.43%	6.16%	4.25%
O=C(Nc1ccc(Oc2ccccc2)cc1)N(Cc1ccc(-c2cccc(CN3CCNCC3)c2)cc1)C1CCN(Cc2ccccc2)CC1	3.46%	3.12%	3.01%
CCC[C@@H]([C@@H](CC1CCCCC1)C(=O)N[C@H](C(=O)Nc1nccs1)[C@H](C)O)N(O)C=O	1.07%	1.35%	2.03%
Cc1nc(C)c(-c2ccc(Oc3ccc(OC(F)(F)F)cc3)cc2)c(OC(=O)c2ccccc2)c1Cl	2.27%	3.78%	2.37%
c1ccc(-c2cccnn2)cc1	1.25%	1.26%	1.72%
NCCC(=O)Nc1ccc(-c2cnc3[nH]cc(-c4ccc(C(=O)O)cc4)c3c2)cn1	1.05%	1.74%	0.13%
COc1cc2nc(C)nc(Nc3ccc(Cc4ccccc4)cc3)c2cc1OC	4.72%	5.93%	3.99%
Cc1ccc(NC(=O)c2cc([N+](=O)[O-])ccc2NCc2cccnc2)cc1Cl	1.5%	0.38%	2.63%
O=C(N[C@@H](CC1CCCCC1)C(=O)NCCN1CCOCC1)c1ccc(O)c(-c2ccc(Cl)c(Cl)c2)c1	-0.52%	1.41%	0.27%
Cc1nc(C)c(CC(=O)Nc2cccc(-c3cccc(-c4nc5cc(C(F)(F)F)ccc5[nH]4)c3)c2)s1	2.61%	2.61%	1.2%
Cc1cccc2nc(-c3ccc(-c4ccc(CN5CCN(CCN6CCOCC6)CC5)cc4)cc3)[nH]c12	6.69%	8.97%	-1.08%

SMILES	inhibition [1]	inhibition [2]	inhibition [3]
O=C1CCCN1CCCNCc1cccc(-c2ccc(-c3nc4cc(C(F)(F)F)ccc4[nH]3)s2)c1	4.12%	3.19%	4.33%
CC(C)COc1ccc2ccccc2c1CNCCCCCCNCc1c(OCC(C)C)ccc2ccccc12	86.6%	88.5%	27.7%
COc1cc(Cc2cnc(N)nc2N)ccc1OCc1csc(-c2ccc(Cl)cc2)n1	10%	11.7%	9.8%
CCc1cn(C)c2c(N3CCCC3=O)cc(C(=O)N[C@@H](Cc3ccccc3)[C@H](O)CNC(C)(C)CCCC(C)C)cc12	3.03%	4.09%	3.95%
O=C(NC1CCCCCC1)C1CCCN(C(=O)c2ccc(O)c(-c3ccc(Cl)c(Cl)c3)c2)C1 (stereo not given)	3.16%	2.31%	2.57%
COC(=O)c1sc2ccccc2c1NC(=O)c1ccc(C)c(C)c1	5.3%	4.87%	5.56%
CCC(C)CC(=O)Nc1ccc(OC)c(S(=O)(=O)N[C@@H]2CCN(C#N)C2)c1 (stereo not given in full)	-0.28%	-0.4%	-0.94%
O=C(/C=C/c1ccccc1Cl)Nc1ccc(Br)c(OCCN2CCN(CCN3CCOCC3)CC2)c1	1.48%	1.38%	0.88%
Oc1ccc(CCCNc2nc(NCc3cccc4ccccc34)nc(N3CCNCC3)n2)cc1	-1.06%	0.53%	0.63%
COc1ccccc1CNC(=O)c1ccc(N2CCN(c3ccncc3)CC2)cn1	7.32%	2.84%	1.11%
COc1ccc(C2CC(=O)C3=C(C2)NC(C)=C(C(=O)OC(C)C)C3c2ccccc2F)cc1OC (stereo not given)	13.6%	2.16%	1.65%
COc1ccc(C2=[N+]([O-])c3ccccc3C2=O)cc1	0.97%	0.24%	-0.74%
Cc1[nH]c(C)c(-c2ccc(Oc3ccc(F)cc3)cc2)c(=O)c1Cl	4.38%	4.42%	3.79%
CO/C(=C\C=C\c1cc2cc(Cl)c(Cl)cc2[nH]1)C(=O)NCCCCN1CCN(c2ccccc2OC)CC1	3.1%	2.16%	1.91%
COc1ccc2nccc(N3CCC(NCCNS(=O)(=O)c4ccc5c(c4)NC(=O)CS5)C3)c2n1 (stereo not given)	-1.11%	-1.18%	-2.22%
CCNc1cc(C(=O)NC(Cc2ccccc2)C(O)CNC(C)(C)CCCC(C)C)c(F)c(N2CCCS2(=O)=O)c1 (stereo not given)	-2.99%	-1.24%	1.59%
O=C(Nc1ccccc1)c1ccc(N2CCC(COc3cccc(C(F)(F)F)c3)CC2)nc1	1.05%	1.65%	1.07%
Cc1cc(N(C)C)nc(Nc2ccc(NC(=O)c3cccc(F)c3)cc2)n1	3.36%	10.1%	3.75%
CN1CCC(NCc2cccc(-c3ccc(S(=O)(=O)NCCc4ccccn4)c(F)c3)c2)CC1	1.22%	0.03%	0.94%
O=C(CCc1cccnc1)Nc1ccc(-c2cccc(-c3nc4cc(F)ccc4[nH]3)c2)cc1	10.7%	9.99%	8.65%
COc1ccc(N2CCN(CCCCNC(=O)c3ccc(NC(=O)c4cc(Cl)cc(Cl)c4)cc3)CC2)c(OC)c1	2.07%	3.87%	3.2%
Oc1ccc(CCNc2nc(NCCCOc3ccccc3-c3ccc(C(F)(F)F)cc3)nc(N3CCNCC3)n2)cc1	-0.03%	-1.9%	-0.21%
Oc1cccc(-c2cnc3ccc(NCc4ccc(F)cc4)nn23)c1	-3.17%	0.63%	-1.63%
C[C@H]1CN(Cc2cccc(-c3cc(CNC(=O)c4cccc(C(=O)c5ccc(Cl)c(Cl)c5)c4)ccc3F)c2)CCN1	1.24%	2.34%	1.43%

SMILES	inhibition [1]	inhibition [2]	inhibition [3]
CCCCCC1c2[nH]c3ccccc3c2CCN1C(=O)OCc1ccccc1 (stereo not given)	7.38%	6.98%	7.22%
CN1CCCC1CCNCc1cccc(-c2cnc(N3CCCC(C)(C)C3)nc2)c1 (stereo not given)	108%	103%	104%
CC(C)CNCc1ccc(OCc2cccc(COc3ccc(CNCC(C)C)cc3I)c2)c(I)c1	2.2%	1.42%	2.23%
Oc1ccc(CCNc2nc(NCCCOc3ccccc3-c3ccc(F)cc3)nc(N3CCNCC3)n2)cc1	13.3%	14.8%	9.28%
Clc1ccc(-c2cnc3ccc(NCc4ccncc4)nn23)cc1	2.08%	0.84%	-0.5%
COc1cc2c(cc1N(C(C)C)S(=O)(=O)c1sc3ccc(Cl)cc3c1C)CCNCC2	43.3%	10.2%	3.21%
CC(C)CCN1CCCN(Cc2cccc(NC(=O)c3ccc(Cl)c(Cl)c3)c2)CC1	-1.69%	-1.38%	-3.74%
CN(C)CCN(C)Cc1cccc(-c2cccc(NC(=O)c3cccc(C#N)c3)c2)c1	2.87%	2.86%	4.89%
COc1ccc(OCC(O)CN(Cc2ccccc2OC)C(=O)Nc2ccc(Br)cc2)cc1 (stereo not given)	6.41%	4.6%	1.1%
Cc1nc(C(=O)N2CCCC[C@H]2CNC(=O)c2ccc(-c3ccc(N4CCCC4=O)cc3C)cc2)c(-c2ccc(F)cc2)s1	-1.91%	-0.31%	4.58%
Cc1ccc(N(CCC(=N)N)Cc2ccccc2)cc1	8.97%	3.59%	4.68%
CC(CN(C)C)C(=O)Nc1ccc(-c2ccc(-c3nc4ccccc4[nH]3)s2)cc1 (stereo not given)	2.59%	3.52%	6.24%
O=C(Nc1ccc2c(c1)CCC2)c1cccc(CN2CCCN(Cc3cccc(O)c3)CC2)c1	1.77%	-2.6%	-0.46%
CCN(C(=O)NC)C1c2cc(C#N)ccc2OC(C)(C)C1O (stereo not given)	2.85%	1.33%	1.87%
O=C(Nc1cccc(-c2ccc(-c3nc4ccccc4[nH]3)cc2)c1)c1cnn2cccnc12	-0.77%	-0.45%	-0.33%
CC(CCCC(=O)Nc1ccc(CC(C)NCCc2cccc(Cl)c2)cc1)NCCc1cccc(Cl)c1 (stereo not given)	2.68%	0.02%	1.32%
CCN(CCN(C)C)Cc1ccc(-c2ccc(NS(=O)(=O)c3cccc4cccnc34)cc2)cc1	14%	11.3%	6.11%
CC(=O)Nc1cccc(CNCc2ccc(-c3cnc(N4CCCC(C)(C)C4)nc3)cc2)c1	-2.79%	3.36%	0.65%
O=[N+]([O-])c1ccc(N/C(=N\c2ccccc2Br)NCCOc2ccccc2)c(O)c1	0.7%	-0.42%	-2.35%
CC(C)(C)c1ccc(CN2CCC(CNC(=O)c3cc(-c4cccc(C(F)(F)F)c4)cs3)C2)cc1 (stereo not given)	-1.18%	-0.44%	-5.97%
COc1ccc2ncc(C#N)c(CCN3C[C@H](CNCc4ccccc4)[C@H](O)C3)c2n1	3.18%	3.76%	2.91%
CCc1cn2c3c(cc(C(=O)N[C@@H](Cc4cc(F)cc(F)c4)[C@H](O)CNC4CCOCC4)cc13)N(C)S(=O)(=O)CC2	0.86%	-1.91%	-0.48%
